# Most compounds without a hit are left out; they make up all but 2.9% or so of the library.
# ADAM17 inh: inhibits human ADAM17 | recombinant ADAM17, EDANS/DABCYL FRET peptide cleavage | inhibition, % at 6.95 µM | hit rate 0.83% among 370,000 | AID 720648;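 active = inhibition above the mean of compounds lying between control limits plus 3 SD, set per campaign, cut at about 8.5% in these data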
# Target sequence (P78536 215-824 limits assumed): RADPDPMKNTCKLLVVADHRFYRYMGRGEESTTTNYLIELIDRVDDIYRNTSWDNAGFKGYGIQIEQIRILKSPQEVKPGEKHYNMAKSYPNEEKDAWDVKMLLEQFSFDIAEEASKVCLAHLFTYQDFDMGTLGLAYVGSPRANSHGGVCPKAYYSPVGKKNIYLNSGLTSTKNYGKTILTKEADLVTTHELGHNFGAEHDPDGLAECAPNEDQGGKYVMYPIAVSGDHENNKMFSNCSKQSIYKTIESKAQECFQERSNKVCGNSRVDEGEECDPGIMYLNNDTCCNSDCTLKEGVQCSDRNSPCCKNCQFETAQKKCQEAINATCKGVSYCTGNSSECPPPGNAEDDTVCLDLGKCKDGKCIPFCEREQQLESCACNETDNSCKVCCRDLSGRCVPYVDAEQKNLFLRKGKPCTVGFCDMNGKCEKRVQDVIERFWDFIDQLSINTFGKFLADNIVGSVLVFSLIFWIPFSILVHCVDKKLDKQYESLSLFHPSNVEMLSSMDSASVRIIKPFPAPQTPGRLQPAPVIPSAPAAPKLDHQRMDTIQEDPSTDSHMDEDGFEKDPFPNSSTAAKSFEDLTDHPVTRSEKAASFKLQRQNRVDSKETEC
# PLC-beta3 inh: PLC-beta3 (human) inhibition, primary screen; Q01970; Purified PLC-beta3, fluorogenic substrate, fluorescence; inhibition, % at 12.2 µM; hit rate 0.18% among 370,000; in the data active = inhibition above about 11%
# KLK7 zymogen act: proKLK7 (human) activation, primary screen; purified proKLK7, EDANS-DABCYL substrate fluorescence; 100% is mature enzyme control, 0% vehicle; hit rate 0.9% among 370,000; activation, % at 7 µM;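 active = activation above the mean of all tested compounds plus 3 SD, computed per campaign excluding outliers beyond control limits, cut at about 13% in these data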
# PLC-gamma1 inh: blocks human PLC-gamma1 enzyme activity | P19174 | purified PLC-gamma1, fluorogenic substrate, fluorescence | inhibition, % at 12.2 µM | hit rate 0.84% among 370,000 | AID 720700
# ADAM10 inh: ADAM10 inhibition, QFRET primary screen | hit rate 0.62% among 370,000 | O14672 | AID 720582 | inhibition, % at 7 µM | recombinant ADAM10, EDANS/DABCYL FRET peptide cleavage, 3 h;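 active = inhibition above a per-campaign cutoff equal to the mean of compounds falling between control-based bounds plus 3 SD, cut at about 20% in these data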
# PLCgamma1 ctr: inhibits human PLC-gamma1 in PLC-beta3 counter-screen; inhibition, % at 12.3 µM; AID 743258; shares compounds with PLC-gamma1 inh; hit rate 3.1% among 3,300; purified PLC-gamma1, fluorogenic substrate, fluorescence
# PLCb3 confirm: human PLC-beta3 inhibition, confirmation. inhibition, % at 12.3 µM. purified PLC-beta3, fluorogenic substrate fluorescence. shares compounds with PLC-gamma1 inh. hit rate 1% among 3,300; in the data active = inhibition above about 11%
# Numbers stand for hits; - = inactive; . = no result given. Cut-off read from the data, not from the text of the source, unless noted: active = inhibition above about 9.5%; inactive = the rest.
SMILES,ADAM17 inh,PLC-beta3 inh,KLK7 zymogen act,PLC-gamma1 inh,ADAM10 inh,PLCgamma1 ctr,PLCb3 confirm
CCOC(=O)[C@H](CCc1ccccc1)N[C@@H](C)C(=O)N1C(C(=O)O)C[C@@H]2CCC[C@@H]21 (stereo not given in full),-,-,-,10,-,-,-
Cc1ccc(S(=O)(=O)N2CCOCC2)cc1NC(=O)c1cc2ccccc2oc1=O,-,-,-,10,-,-,-
CC(C)Oc1ccc(C(=O)Nc2ccc(NC(=O)c3ccco3)c(Cl)c2)cc1,-,15.0,-,-,-,-,-
COC(CNC(=O)[C@H](Cc1ccccc1)NC1(C(=O)NC2CCCCC2)CCCC1)OC,-,-,.,9.8,-,-,-
COCc1[nH][nH]c(=O)c1C=Nc1ccc(OC(F)(F)F)cc1,-,10.7,-,-,-,-,-
CCC(CC)c1nnc(NC(=O)c2cc(C(=O)OC)cc([N+](=O)[O-])c2)s1,-,-,-,12,-,-,-
Cc1ccc(C(=O)CCC(=O)Nc2ccc(Cl)c(S(=O)(=O)Nc3cccc(Cl)c3)c2)cc1,-,-,-,11,-,-,-
CN(C(=O)c1ccc(NC(=O)Cc2cccc(NC(=O)C3CCCN(C(=O)C4CCC4)C3)c2)cc1)C1CC1 (stereo not given),-,-,-,-,-,.,.
O=C(c1ccco1)N1CCN(C(=O)C2CC(c3ccccc3F)=NO2)CC1 (stereo not given),-,-,-,14,-,-,-
CCC(C)NS(=O)(=O)c1ccc2[nH]c(=O)oc2c1 (stereo not given),-,-,-,-,-,.,.
CCn1c(SCC(=O)Nc2ccc(OC)c(OC)c2)nnc1-c1cccs1,-,-,-,12.4,-,-,-
CN1C(=O)C(CC#N)(C2(CC#N)C(=O)N(C)c3ccccc32)c2ccccc21 (stereo not given),-,-,-,-,-,.,.
CCCCOc1ccccc1-c1ccccc1CN1[C@@H](C(C)C)COCCS1(=O)=O,-,-,-,-,-,.,.
CCOC(=O)c1c(NC(=S)N2CCN(C)CC2)sc(C)c1-c1ccccc1,-,-,-,10.8,-,-,-
NC(=O)CSc1nnc(-c2ccco2)n1-c1ccccc1,-,-,-,-,-,.,.
Cc1ccc(S(=O)(=O)N/N=C/c2c(F)cccc2Cl)cc1,-,-,-,11,-,-,-
COC(=O)C1CN(C2CCCC2)CCS(=O)(=O)N1Cc1cn(Cc2ccccc2)nn1 (stereo not given),-,-,-,-,-,.,.
COc1ccc(N2CCN(C3CCCN(C(=O)CN4CCCC4=O)C3)CC2)cc1 (stereo not given),-,-,-,9.8,-,-,-
O=C1c2ccccc2C(=O)c2c(O)c(O)cc(O)c21,-,-,-,-,-,.,.
O=C(CSc1nc(NS(=O)(=O)c2ccccc2)cc(=O)[nH]1)Nc1ccc(Cl)cc1,-,-,-,-,-,.,.
COC(=O)[C@]12C[C@H](CC(=O)NCCc3ccccc3OC)C(=O)N(CCC3=CCCCC3)C1=C[C@H](C1CCCC1)O[C@@H]2C,-,-,-,-,-,.,.
O=C(CN1CCN(c2ccc(O)cc2)CC1)Nc1cc(S(=O)(=O)N2CCCC2)ccc1Cl,-,-,-,-,-,.,.
CN(c1ccccc1C(=O)O)S(=O)(=O)c1ccc2c3c(cccc13)C(=O)N2,-,-,-,-,-,.,.
CCC(Cc1ccccc1)NC(=O)C1CCN(S(=O)(=O)c2ccc3c(c2)CC(C)N3C(C)=O)CC1 (stereo not given),-,-,-,12,-,-,-
CCCCn1c(CCCNC(=O)c2ccco2)nc2ccccc21,-,-,-,12.1,-,-,-
SMILES,ADAM17 inh,PLC-beta3 inh,KLK7 zymogen act,PLC-gamma1 inh,ADAM10 inh,PLCgamma1 ctr,PLCb3 confirm
Cc1ccc(/C=C/C(=O)N2CC(=O)Nc3ccccc32)o1,-,-,-,-,-,.,.
COC(=O)c1cc(C(C)c2ccccc2O)n2ccccc12 (stereo not given),-,-,-,-,-,.,.
COc1ccccc1NC(=O)Cn1cnc2c(nnn2-c2ccc(C)cc2)c1=O,-,-,-,-,-,.,.
COc1ccccc1NC(=O)CC1S/C(=N/N=C(\C)C2CCCCC2)NC1=O (stereo not given),-,-,-,-,-,.,.
CCOC(=O)N1CCN(C(=O)C[C@@H]2C[C@@]3(C(=O)OC)CCCCC=C3N(Cc3cccc4ccccc34)C2=O)CC1,-,-,-,-,-,.,.
CN1C(=O)C(N=Nc2ccc([N+](=O)[O-])cc2)SC1=S (stereo not given),-,-,-,-,-,.,.
COCCCNC(=S)N/N=C/c1ccc(N(C)C)cc1Cl,-,-,-,-,-,.,.
Cc1ccccc1NC(=O)Nc1ccc(C(F)(F)F)cc1,-,12,-,13,-,-,-
COc1ccc2c(c1)CCCN2C(=O)C1CCCN(S(=O)(=O)c2ccc(Cl)s2)C1 (stereo not given),-,-,-,-,-,.,.
O=C1NC(=S)S/C1=C\c1cc(Cl)ccc1Cl,-,-,-,10.8,-,-,-
Fc1ccc(Cn2ccc3ccc(-c4ccc5ccn(Cc6ccccc6)c5c4)cc32)cc1,-,-,-,-,-,.,.
O=C(CCNC(=O)c1ccccc1)NNC(=O)COc1ccccc1Cl,-,-,-,-,-,.,.
O=C(CSc1ccccc1)N(c1ccc(Br)cc1)c1nccs1,-,-,-,14.3,-,-,-
COc1ccccc1Cc1c(C2CCCCC2)nc2ccc(Br)cn12,-,-,-,-,-,.,.
COc1ccc(OCc2cc(C(=O)NC(C)Cn3cncn3)no2)c(Cl)c1 (stereo not given),-,-,-,11,-,-,-
CC12CCC(=O)C=C1CCC1C2C(O)CC2(C)C1CCC2(O)C(=O)CO (stereo not given),-,-,-,11,-,-,-
O=C(NCCc1ccccc1)C1CCCN1S(=O)(=O)c1ccc(F)cc1 (stereo not given),-,12,-,-,-,-,-
COc1cc(/C=N\Nc2nncn2N)ccc1OC(C)=O,-,-,-,14,-,-,-
O=C(c1ccccc1NS(=O)(=O)c1ccc(Br)s1)N1CCCC1,-,11,-,-,-,-,-
O=C(CN(Cc1ccc(F)cc1)S(=O)(=O)c1ccc(S(=O)(=O)N2CCOCC2)cc1)Nc1ccccc1,-,11,-,-,-,-,-
c1ccc(N2CCN(c3ncnc4scc(-c5cccs5)c34)CC2)cc1,-,-,-,11.1,-,-,-
COC(=O)[C@@]12C[C@@H](CC(=O)NCCC(C)C)C(=O)N(CCc3ccc(OC)c(OC)c3)C1=CCC(C)(C)C2,-,-,-,-,-,.,.
NC(=O)c1cccn1-c1ncc(C(F)(F)F)cc1Cl,-,-,-,-,-,.,.

# Screens from PubChem.
